Only some compounds are listed: those with a hit (about 7.3% of all), similar ones and a draw of the others.
ELG1 genotoxic: inducers of genotoxicity in HEK293T ELG1-luciferase cells; Potency, µM (doses to about 46 µM), most hits filed as activators; 330,000 tested, 1.3% active; HEK293T ELG1-luciferase reporter, luminescence, 16 h; further: nearly all actives have a fitted effect of over 60% in size
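16 hr compound incubation (37 °C, 5% CO2) of HEK293T cells carrying luciferase-tagged ELG1; luciferase then measured by ONE-Glo luminescence after 30 min at RT.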
FLuc modulator: counter-screen for miR-21 project: firefly luciferase inhibitors or activators | P08659 | purified FLuc, Km substrates, luminescence inhibition | Potency, µM (top dose mostly 57.5 µM), hits mostly inhibitors | 360,000 tested, 6.9% active | AID 588342; further: nearly all actives have a fitted effect of over 55% in size
Target sequence (P08659 whole entry, looked up): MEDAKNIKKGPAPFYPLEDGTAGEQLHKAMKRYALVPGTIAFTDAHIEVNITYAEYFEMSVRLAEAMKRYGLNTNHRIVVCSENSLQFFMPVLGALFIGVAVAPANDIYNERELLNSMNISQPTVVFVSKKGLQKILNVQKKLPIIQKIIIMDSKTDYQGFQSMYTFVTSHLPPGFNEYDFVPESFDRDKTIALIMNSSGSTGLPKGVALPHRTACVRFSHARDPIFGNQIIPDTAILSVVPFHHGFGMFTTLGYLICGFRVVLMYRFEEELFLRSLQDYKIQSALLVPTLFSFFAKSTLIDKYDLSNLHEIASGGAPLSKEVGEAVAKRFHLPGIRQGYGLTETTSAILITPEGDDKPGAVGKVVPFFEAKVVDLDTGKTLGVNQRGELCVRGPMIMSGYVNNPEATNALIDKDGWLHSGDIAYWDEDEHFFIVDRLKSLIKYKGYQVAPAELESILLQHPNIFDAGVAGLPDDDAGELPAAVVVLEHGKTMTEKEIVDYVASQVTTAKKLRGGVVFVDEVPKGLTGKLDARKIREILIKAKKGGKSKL
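Purified P. pyralis luciferase, 10 nM final, with Km-level 10 uM D-luciferin and 10 uM ATP in 50 mM Tris acetate pH 7.5, 10 mM Mg acetate, 0.01% Tween-20, 0.05% BSA; 6-point qHTS titration about 60 µM downward; luminescence read.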
NPC1 prom act: activators of NPC1 promoter; Potency, µM (series often up to 9.22 µM), most hits filed as activators; 320,000 tested, 2.4% active; AID 485313; Huh7 NPC1 promoter luciferase reporter, 24 h; further: nearly all actives have a fitted effect of over 60% in size
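Luminescence read-out of NPC1 promoter-driven luciferase in stably transfected Huh7 cells; compounds delivered in DMSO and left 24 h at 37C, 5% CO2, qHTS titration format.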
p53 reactivation: restores transcriptional activity of mutant p53 | AID 504706 | H1299 p53-A138V BP100-luciferase reporter, luminescence, 24 h | 320,000 tested, 0.063% active | Potency, µM (doses to about 92.2 µM), usual class: activators; further: nearly all actives have a fitted effect of over 45% in size
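p53-null H1299 cells stably carrying temperature-sensitive p53-A138V and a BP100-luciferase reporter were pinned with compounds (4-point, 1:5 series) and held 24 hrs at 37 deg C. Luminescence was read 10 min after detection reagent.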
Rab9 promoter act: Rab9 promoter activation; Huh7 Rab9 promoter-luciferase reporter, luminescence, 24 h; Potency, µM (top dose mostly 9.22 µM), hits mostly activators; 320,000 tested, 2.8% active; AID 485297; further: nearly all actives have a fitted effect of over 60% in size
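Quantitative HTS format; Huh7 Rab9-luciferase reporter cells (1500/well) receive compound 2 h post-plating, incubate 24 h at 37 °C, then get luciferase reagent for 10 min before luminescence reading.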
SMN2 splice enh: enhancers of SMN2 splice variant expression; Potency, µM (titrated, usually from 46.1 µM), hits mostly activators; HEK293 SMN2-luciferase splicing reporter, luminescence, 30-36 h; 210,000 tested, 2.8% active; further: nearly all actives have a fitted effect of over 55% in size
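HEK293 cells carry an SMN2 […]–luciferase reporter in which exon 7 inclusion puts luciferase in frame. Cells were plated 10-12 h before compound addition, then incubated 30-36 h at 37C. ONE-Glo luminescence was read; sodium butyrate at 4.5 mM final served as control.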
Hits are given with their value; . = inactive; ? = inconclusive; / = no result given; [ ] = another dose, or the depositor's remark. The call rests on the fitted dose curve; in most records, active means well fitted curve in the direction sought with a large enough effect; inconclusive means small, poorly fitted or top-dose-only effect, or another doubt; inactive means no such curve, though single readings can be large; an effect the other way counts as inactive or inconclusive.

SMILES	ELG1 genotoxic	FLuc modulator	NPC1 prom act	p53 reactivation	Rab9 promoter act	SMN2 splice enh
COc1cccc(Cn2ccn(-c3ccc(F)cc3)c(=O)c2=O)c1	/	.	/	/	/	/
Cc1cc(C(=O)N2CCN(c3cccc(C)c3C)CC2)c2c(C)nn(-c3ccccc3)c2n1	/	.	/	/	/	/
Nc1ccc(-c2nc3ncccc3o2)c(O)c1	?	12µM	2.8µM	.	4µM	/
Cn1c(=O)n(/N=C/c2ccccc2)c2ccccc21	.	15µM	.	?	.	?
Cc1ccc2c(c1)N=C(c1ccc(F)cc1)CO2	?	4.3µM	4µM	?	3.2µM	.
Cc1cccc(NCc2nc3ccccc3n2C)c1	12µM	24µM	?	.	3.2µM	?
CCc1ccc(Nc2nnc(SC(C)C(=O)NC3CC3)s2)cc1 (stereo unspecified)	.	/	/	.	/	/
COc1ccc(NS(=O)(=O)c2ccc3c(c2)n(C)c(=O)c(=O)n3C)cc1Cl	/	.	/	/	/	.
COc1cccc(-c2noc(-c3cccs3)n2)c1	1.3µM	2.1µM	?	?	1µM	13µM
Cc1ccsc1CCNC(=O)C1CCC(=O)N(CCc2cccc(F)c2)C1 (stereo unspecified)	?	21µM	2.8µM	?	2.5µM	/
Cc1ccc(-c2nnc(SCc3ccccc3F)o2)cc1	8.2µM	?	0.79µM	?	0.89µM	11µM
Cc1cc(N2CCOCC2)n2ncc(-c3ccccc3Cl)c2n1	9.2µM	2.7µM	2.5µM	?	2.5µM	/
C[C@@H]1CC[C@H]2C(=O)N3[C@@H](CC[C@@H](C)[C@@H]3c3ccc(Br)cc3)C(=O)N2[C@H]1c1ccc(Br)cc1	.	.	.	.	.	.
COc1ccc(/C=C/C(=O)NC(=S)Nc2ccc(N3CCN(C(C)=O)CC3)cc2)cc1	.	.	.	.	.	/
CC(=O)N1CCN(c2ccc(NC(=O)c3ccc(Cl)cc3)cc2)CC1	.	.	.	/	.	/
O=C(COC(=O)c1cc(Cl)ccc1O)c1ccc2c(c1)OCO2	.	1.9µM	?	.	.	/
C=CCS/C(N)=N\N=C\c1c(O)ccc2ccccc12	?	4.78µM	.	?	2.82µM	/
COc1ccc(COc2ccc3ccc(=O)oc3c2)cc1	?	11µM	4µM	?	2.8µM	/
COc1ccc(CCNC(=O)c2cc3sccc3n2Cc2ccc(Cl)cc2)cc1OC	/	.	/	/	/	.
CCC(=O)Nc1ccc(C(=O)COC(=O)c2nc3nccc(C)n3n2)cc1	.	.	.	.	.	/
Cc1ccsc1/C=N/NC(=O)c1ccc2c(c1)OCCO2	1.64µM	0.953µM	0.631µM	.	0.355µM	/
Cc1c(NC(=S)NC(NC(=O)C(C)C)C(Cl)(Cl)Cl)c(=O)n(-c2ccccc2)n1C (stereo unspecified)	.	.	.	.	.	.
COc1ccc(CNC(=O)Cn2ncn3cccc3c2=O)cc1	?	21µM	?	.	1.6µM	11µM
COc1ccc(OCCSc2ncn[nH]2)cc1	.	13.5µM	?	.	?	/
CCN(CC)C(=S)SCC(=O)c1c(C)[nH]c2ccccc12	.	?	.	.	.	?
SMILES	ELG1 genotoxic	FLuc modulator	NPC1 prom act	p53 reactivation	Rab9 promoter act	SMN2 splice enh
Cc1nc(Nc2ccccc2Cl)sc1C(=O)Nc1ccccc1	.	19µM	.	.	.	.
Cc1ccc(CNC(=O)c2cnn(-c3cccc(C)c3)c2C2CCN(C(=O)OC(C)(C)C)CC2)cc1	/	.	/	/	/	/
Cc1c(C(=O)NCc2cccc(Cl)c2)sc2nc[nH]c(=O)c12	/	.	/	/	/	/
O=C(CCOc1ccccc1)Nc1ccc([N+](=O)[O-])cc1	.	.	.	.	.	.
Cc1c(C(=O)Nc2ccc3c(c2)CCC3)cccc1[N+](=O)[O-]	?	13µM	?	?	?	/
O=C(NCc1ccc(F)cc1)C1CCCN(c2nc3ccsc3c(=O)s2)C1 (stereo unspecified)	.	.	.	.	.	.
CCCCC(=O)OCC(=O)c1ccc(OCC)cc1	.	0.849µM	.	?	.	.
CC(C)(C)C1CCc2sc(-c3nnc(CCl)o3)cc2C1 (stereo unspecified)	.	24µM	.	.	.	.
CCOC(=O)Cc1ccc(NC(=O)N2CCOc3ccc(C)cc32)cc1	/	.	/	/	/	/
O=C(Nc1cccc2ccccc12)/C(Cl)=C/c1ccccc1	.	12µM	.	.	.	.
Cc1ccc(OCc2cc(C(=O)Nc3ccccc3)oc2C)cc1	?	19µM	.	?	.	.
CCOc1ccccc1NC(=O)Cn1c(=O)n(Cc2cccs2)c(=O)c2cccnc21	/	.	/	/	/	.

Screening results from PubChem.
